Experimental data published in PubChem BioAssay (NCI).
“And” between values parts separate entries of the source, which are not always exact repeats. Equal values may be shown once. This is part of a sample that, as a whole, favours compounds with a hit. Of some 83,000 tested, about 20% had one in any assay.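 96-well plates, one dose, 48 hours. Percent growth reported; active if below 10.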 The source made the active and inactive calls.

test system: TK-10 renal; test: NCI-60 one-dose screen, 48 h (100 = growth as untreated, 0 = no growth, -100 = all killed); conditions: 10 µM unless noted

Structure (SMILES)	growth
CCOC(=O)COc1cc(-c2ccccc2F)nc2cc3c(cc12)OCO3	126% [100 µM] (inactive) and 78.4% [100 µM] (inactive)
On1c(-c2ccccc2)nc2ccccc2c1=S	1.71% [100 µM] (active) and -38.8% [100 µM] (active)
C=C1C(=O)OC2CC1C(OC(=O)/C=C/c1ccccc1)C/C(C)=C/CC/C(C)=C/CCC2(C)O (configuration not stated)	-99.2% [100 µM] (active) and -83.5% [100 µM] (active)
c1csc(-c2[nH]nc3c2CCc2ccccc2-3)c1	27.8% (inactive)
COc1ccc2c(c1)C(OC)C1c3c(cc4c(c3-2)OCO4)CCN1C (configuration not stated)	-18.2% [100 µM] (active) and -91.5% [100 µM] (active)
CCOC(=O)C1C(C(C)C)C2(C#N)C(=N)OC1(C)C2(C#N)C#N (configuration not stated)	5.66% [100 µM] (active) and -73.8% [100 µM] (active)
O=Cc1ccc(-c2ccc(-c3ccc(CO)s3)o2)s1	-35% [100 µM] (active) and -93.3% [100 µM] (active)
COc1ccc(Nc2nc3ccc(C(F)(F)F)cc3nc2C(=O)O)cc1	-10.5% [100 µM] (active) and -93.8% [100 µM] (active)
C=CCO/N=C/c1cc(NC(=S)c2ccoc2C)ccc1Cl	-93.7% [100 µM] (active) and -93.1% [100 µM] (active)
CC1(C)CCC2(C(=O)O)C(O)CC3(C)C(=CCC4C5(C)CCC(OC6OCC(O)C(O)C6OC6OCC(O)C(O)C6OC6OCC(O)C(OC7OC(CO)C(O)C(O)C7O)C6O)C(C)(C)C5CCC43C)C2C1 (configuration not stated)	116% [100 µM] (inactive) and 15.1% [100 µM] (inactive)
C[C@@H]1CCC([C@@H](C)[C@H]2CC[C@H]3[C@@H]4CC[C@H]5C[C@@H](O)CC[C@]5(C)[C@H]4CC[C@]23C)=NC1	27.5% [100 µM] (inactive) and -69% [100 µM] (active)
CC1=C(C2=C(C)C(=O)C(=O)c3cc(C)ccc32)c2ccc(C)cc2C(=O)C1=O	-100% [100 µM] (active)
Cc1cc(O)c2c(c1)C(=O)C(c1c(C)cc3c(c1O)C(=O)C1OC1C3=O)=CC2=O (configuration not stated)	-99.7% [100 µM] (active) and -86.5% [100 µM] (active)

test system: A498 renal; test: as above; conditions: 10 µM unless noted

Structure (SMILES)	growth
CCCCN(CCCC)CCCCCCCCCCO	123% (inactive)
O=[N+]([O-])c1cc(-c2ccccc2)c(O)c([N+](=O)[O-])c1	82.3% (inactive)
c1csc(-c2[nH]nc3c2CCc2ccccc2-3)c1	77.7% (inactive)

test system: CCRF-CEM leukemia; test: as above; conditions: 10 µM unless noted

Structure (SMILES)	growth
CCCCN(CCCC)CCCCCCCCCCO	98% (inactive)
O=[N+]([O-])c1cc(-c2ccccc2)c(O)c([N+](=O)[O-])c1	16.3% (inactive)
c1csc(-c2[nH]nc3c2CCc2ccccc2-3)c1	98.1% (inactive)

test system: MOLT-4 leukemia; test: as above; conditions: 10 µM unless noted

Structure (SMILES)	growth
CCCCN(CCCC)CCCCCCCCCCO	83% (inactive)
O=[N+]([O-])c1cc(-c2ccccc2)c(O)c([N+](=O)[O-])c1	71.9% (inactive)
c1csc(-c2[nH]nc3c2CCc2ccccc2-3)c1	69.6% (inactive)
